Assay outcomes (PubChem BioAssay)
3T3 cytotox: cytotoxic compounds in NIH 3T3 cells; AID 1345082; Potency, µM (top dose mostly 96.7 µM), without a hit: at the highest dose activity change, negative = cytotoxicity, most hits filed as inhibitors; NIH 3T3 viability, CellTiter-Glo ATP luminescence, 48-72 h; 94,000 compounds, 4.3% hits; further: nearly all actives have a fitted effect of over 55% in size
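Luminescent ATP readout (CellTiter-Glo, 10 min RT) after 48 or 72 hr compound exposure of NIH 3T3 cells seeded at 400 cells/well in 1536-well format; quantitative HTS.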
HEK cytotox: cytotoxic compounds in HEK 293 cells | HEK 293 viability, ATP luminescence (CellTiter-Glo), 48-72 h | Potency, µM (titrated, usually from 115 µM), for inactives: top-dose activity change, negative = cytotoxicity, hits mostly inhibitors | 94,000 compounds, 6.6% hits | AID 1345083; further: nearly all actives have a fitted effect of over 60% in size
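HEK 293 cells seeded at 250 cells/well were exposed to compound for 48 or 72 hr at 37 degree Celsius. Viability taken as ATP content by CellTiter-Glo luminescence.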
NPR1 antag: human Npr1 receptor antagonism | P16066 | HEK293 hNpr1 GloSensor cGMP, ANP-stimulated luminescence | Potency, µM (top dose mostly 46.3 µM), inactives show at the highest dose activity change, negative = inhibition, usual class: inhibitors | 76,000 compounds, 1.6% hits; calls by dose curve; further: nearly all actives have a fitted effect of over 60% in size
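Compound pre-incubated 30 min at room temperature on GloSensor-loaded HEK293 cells stably carrying hNpr1 and the pGS-40F cGMP biosensor. Stimulation uses hNppA at 0.1 nM final; luminescence is taken at baseline and 20 min post-agonist.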
Luciferase inh: blocks purified firefly luciferase enzyme activity | P08659 | purified P. pyralis luciferase, luminescence, biochemical | Potency, µM (top dose mostly 115 µM), most hits filed as inhibitors | 76,000 compounds, 2.5% hits | AID 1347043; further: nearly all actives have a fitted effect of over 65% in size
Target sequence (P08659 whole entry, looked up): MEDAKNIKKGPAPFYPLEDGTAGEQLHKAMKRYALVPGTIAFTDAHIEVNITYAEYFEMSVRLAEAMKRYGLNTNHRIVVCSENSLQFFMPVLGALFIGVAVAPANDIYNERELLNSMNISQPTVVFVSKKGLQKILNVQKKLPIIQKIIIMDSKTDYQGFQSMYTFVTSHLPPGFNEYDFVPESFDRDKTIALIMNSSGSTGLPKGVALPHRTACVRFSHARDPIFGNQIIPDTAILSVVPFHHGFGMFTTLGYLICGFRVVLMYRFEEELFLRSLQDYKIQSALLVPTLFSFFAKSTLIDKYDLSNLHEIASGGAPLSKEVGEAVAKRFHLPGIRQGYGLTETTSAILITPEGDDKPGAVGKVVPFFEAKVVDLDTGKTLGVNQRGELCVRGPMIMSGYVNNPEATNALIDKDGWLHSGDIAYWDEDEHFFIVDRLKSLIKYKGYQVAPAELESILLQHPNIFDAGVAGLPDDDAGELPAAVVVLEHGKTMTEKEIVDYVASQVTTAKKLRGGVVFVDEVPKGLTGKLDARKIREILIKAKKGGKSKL
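FLuc 10nM, D-luciferin 10uM, ATP 10uM, Mg acetate 10mM, Tris acetate pH 7.5, Tween/BSA; cpd qHTS; enzyme added last; CCD luminescence.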
An asterisk follows results filed as active; i = inactive; ? = inconclusive; nt = no result given; ! = a repeat was not active; [ ] = dose if it differs, or a comment. The list is not random: actives were taken first. Their share in the collection is about 11%. Unless noted, the call rests on the fitted dose curve; in most records, active means well fitted curve in the direction sought with a large enough effect; inconclusive means small, poorly fitted or top-dose-only effect, or another doubt; inactive means no such curve, though single readings can be large; an effect the other way counts as inactive or inconclusive. On the % scale 0 is the no-effect control and ±100 the full control effect; potency means the concentration at half of the fitted maximal effect.

SMILES	3T3 cytotox	HEK cytotox	NPR1 antag	Luciferase inh
COc1ccc(Cl)cc1-c1ccc2c(c1)C(=O)N1CC[C@H](NC(=O)c3cccs3)[C@H]1C(=O)N2	?	35µM*	?	i
CC(C)NC(=O)NCCNC(=O)c1cccc(-c2ccsc2)c1	?	100µM*	nt	nt
CN(C)CCN(C)[C@@H]1[C@H](O)[C@H](CO)O[C@@H]1CNC1CCOCC1	i	i	7%[70.6 µM]	i
Cn1c(CNC(=O)C2CC(=O)N(c3n[nH]c4ccccc34)C2)nc2ccccc21 (stereo not drawn)	-20%	-13%	0%	i
COc1ncccc1-c1cnc2n[nH]c(-c3ccc(F)cc3C)c2n1	32µM*	?	-15%[70.6 µM]	i
COc1ccc(CN2CCCC3(C2)C(=NC2CCCCC2)NC(=O)N3c2cc(F)cc(F)c2)cc1 (stereo not drawn)	?	45µM*	nt	nt
COc1ccc(-c2cc(N3CCN(C(=O)Cc4ccc(Br)cc4)CC3)n[nH]2)cc1	i	1%	?	i
CN(C)C(=O)N1CCC2(CC1)CC(c1cccc(C(F)(F)F)c1)=NO2	?	45µM*	nt	nt
CC(C)c1ncc(-c2ccccc2)[nH]1	-3%[174 µM]	-7%[230 µM]	nt	nt
O=C1COc2ccc(-c3ccsc3)nc2CN1Cc1ccccc1F	?	100µM*	1%[70.6 µM]	i
O=C(NC1CCCC1)N1CCC2(CC1)CC(N1CCOCC1)CCO2 (stereo not drawn)	5%	-5%	12%	i
COc1ccc(C(C)NC(=O)c2c(C)oc3ccn(Cc4cccc(F)c4)c(=O)c23)cc1 (stereo not drawn)	?	32µM*	-14%	i
Cc1ccc2c(n1)N(C)[C@H](CO)CCN(Cc1ccc(C(F)(F)F)cc1)C2	63µM*	35µM*	-11%[70.6 µM]	i
Cc1ccccc1NC(=O)C1CCc2nc(N3CCN(C(=O)C(C)C)CC3)sc2C1 (stereo not drawn)	35µM*	10µM*	-8%	i
CN(Cc1cccc(F)c1)C1CCOc2ccccc21 (stereo not drawn)	-15%[138 µM]	-13%[172 µM]	25%[70.6 µM]	i
Cc1noc(C)c1[S+](=O)([O-])N1CCN(c2nccc(Nc3ccccc3F)n2)CC1	-39%	?	nt	nt
O=C(Nc1cccc(C(F)(F)F)c1)c1nc2c(o1)CCN(Cc1nccs1)CC2	?	?	35µM*	16µM*
O=C1N(C2CCOCC2)C[C@H]2CN(Cc3ccc(F)cc3)CCN12	-3%[138 µM]	-9%[172 µM]	4%[70.6 µM]	i
CCc1csc(CNc2cc(C3CC(O)C3)nc(N)n2)n1 (stereo not drawn)	?	?	-23%	i
CN1C[C@@H](NC(=O)c2ccc(C(C)(C)C)cc2)C[C@H]1c1nc(-c2ccncc2)no1	?	71µM*	1%[70.6 µM]	?
O=C(NC1CC1)c1ccc(-c2ccc(N3CCCCC3)nc2)cc1	i	6%	1%	i
O=C(c1cn2cc(-c3ccccc3)sc2n1)N1CCCCC1	-33%[138 µM]	?	nt	nt
Cc1cc(C[C@@H]2COC[C@@H]2NC(=O)c2ccc(-c3nnn(C)n3)cc2)on1	1%	i	-1%	i
OCC1(CN2CCCC2)CCN(C/C=C/c2ccccc2)CC1	?	35µM*	3%	i
COCCn1ccc2c(C3=CCOCC3)nc(-c3cccc(N[S+](C)(=O)[O-])c3)cc21	35µM*	?	-3%[70.6 µM]	i
SMILES	3T3 cytotox	HEK cytotox	NPR1 antag	Luciferase inh
CNC(=O)[C@@H]1C[C@H](Oc2ccccc2)CN1C(=O)Cc1cccc(F)c1	-7%	i	6%	i
Cn1nccc1CN1CCCC2(COc3ccccc3C(=O)N2)C1 (stereo not drawn)	8.9µM*	28µM*	?	i
CCc1nc(NC(=O)C2CC(=O)N(c3n[nH]c4cccc(F)c34)C2)sc1C (stereo not drawn)	-25%	?	1%	i
Cc1cccc(CC(=O)N2CCC3(CC2)N(C)C(=O)CS3(=O)=O)c1	-23%	-5%	-2%	i
CC(=O)N1CCCN(C(=O)c2ccc3nccn3c2)CC1	-7%[138 µM]	-10%[172 µM]	nt	nt
O=C(C[C@@H]1CCNC[C@@H]1Cc1cc(-c2ccccc2)on1)NCc1ccc(F)cc1	40µM*	40µM*	-10%[70.6 µM]	i
Cc1noc(C)c1[S+](=O)([O-])N1CCCC1C(=O)N1CCC(c2nc3ccncc3[nH]2)C1 (stereo not drawn)	-1%	-3%	nt	nt
Cc1nc(CN2CC3(CCN(C)C3)c3cc(C(=O)NCc4cccs4)ccc32)cs1 (stereo not drawn)	79µM*	?	-5%[70.6 µM]	i
COc1cccc(-c2nccc3c(=O)cc(N4CCOCC4)oc23)c1	20µM*	?	9%[70.6 µM]	i
CN1C[C@H](C(=O)Nc2ccncn2)C[C@H]1c1cccc(C(F)(F)F)c1	?	?	-8%[70.6 µM]	i
CC(C)(O)C#Cc1ccc(CN2CCC(CO)(CCCc3ccccc3)CC2)cc1	?	?	-4%	i
COc1ccc(-c2noc(-c3nc(Cc4cccc(F)c4)no3)n2)cc1	-9%	1%	-10%	i
COc1ccc(F)cc1-c1ccc(CN2CCC(NC(=O)c3ccc(C)cc3)C2)cc1 (stereo not drawn)	40µM*	28µM*	nt	nt
CN1C[C@@H](NC(=O)c2ccc(C#N)cc2)C[C@H]1c1nc(-c2cncnc2)no1	-13%[174 µM]	?	2%[70.6 µM]	45µM*
CCn1nccc1C(=O)NCCC1CCN(C(=O)Nc2ccc(F)cc2)CC1	-10%	1%	-1%	i
COc1ccc(-c2noc(C(=O)O)c2[C@H](C)O)cc1	i	4%[230 µM]	2%[70.6 µM]	i
CCOC(=O)c1oc2ccc(S(=O)(=O)NCC3Cn4cccc4C(=O)N3C)cc2c1C (stereo not drawn)	-26%	40µM*	?	i
Nc1cccn2nc(-c3ccccc3)nc12	?	-18%	-15%	16µM*
O=C(c1nn(CC2CC2)c2c1CNCC2)N1CCC(Cc2ccccc2)CC1	40µM*	?	nt	nt
CCc1nc2c(c(-c3ccc(OC)cc3)n1)CCN(C(=O)c1ccc(OC)cc1)CC2	?	-8%	nt	nt
COc1ccc(CCNC(=O)c2cc(-c3ccccc3F)nc3c2cnn3C)cc1	?	35µM*	nt	nt
Cc1nc(-c2ccc(F)cc2)n(CC(=O)Nc2cccc(C(F)(F)F)c2)c(=O)c1CCO	22µM*	20µM*	?	i
CCc1noc(-c2nc(-c3cccc(F)c3)no2)n1	i	-7%	-21%	25µM*
C=CCO[C@@H]1CCN2C(=O)c3cc(-c4cccc(C(F)(F)F)c4)ccc3NC(=O)[C@H]12	?	71µM*	-1%[70.6 µM]	i
